# Source: the supplement of paper PMC6555819
# Experiments:
# Experiment in all cases: PBM binding z-score (relative to random genomic background probes); higher = stronger binding; sequences stand for … in GC…GCGATTGACAGCGTAGAATGAAGG
# [1] = test system: FXR:RXRa (NR concentration 270 nM, RXRa partner concentration 90 nM)
# Outline: (§1)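 Custom Agilent 4×180K protein-binding microarrays carried double-stranded probes. Their 34-nt variable regions held direct-repeat seeds, single-nucleotide variants, half-site ablations and random human genomic background sequences. Arrays were incubated 1 h with ligand-free nuclear receptor dimers in PBS pH 7.4, 2% milk, 0.02% Triton X-100, 1 mM DTT, 0.2 mg/mL BSA and 0.4 mg/ml salmon testes DNA. Antibodies against each partner (one per run) detected binding, and scanned fluorescence was regression-normalized. Binding z-scores use random background probes as reference.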
# [2] = test system: LXRa:RXRa (NR concentration 270 nM, RXRa partner concentration 90 nM)
# Outline: as §1
# [3] = test system: LXRa homodimer (NR concentration 270 nM)
# Outline: as §1
# [4] = test system: LXRb:RXRa (NR concentration 270 nM, RXRa partner concentration 90 nM)
# Outline: as §1
# [5] = test system: LXRb homodimer (NR concentration 270 nM)
# Outline: as §1
# [6] = test system: PPARa:RXRa (NR concentration 270 nM, RXRa partner concentration 90 nM)
# Outline: as §1
# [7] = test system: PPARg:RXRa (NR concentration 180 nM, RXRa partner concentration 90 nM)
# Outline: as §1
# [8] = test system: PPARg:RXRa 270nM:90nM, anti-RXR (NR concentration 270 nM, RXRa partner concentration 90 nM)
# Outline: as §1
# [9] = test system: PPARg:RXRa 30nM:10nM, anti-RXR (NR concentration 30 nM, RXRa partner concentration 10 nM)
# Outline: as §1
# [10] = test system: PPARg:RXRa 90nM:30nM, anti-RXR (NR concentration 90 nM, RXRa partner concentration 30 nM)
# Outline: as §1
# [11] = test system: PPARg:RXRa DBDmut IVT, anti-RXR (DBD mutation: RXRa K156A/R161A, NR concentration 270 nM, RXRa partner concentration 90 nM)
# Outline: as §1
# [12] = test system: PPARg:RXRa IVT, anti-PPARg (NR concentration 270 nM, RXRa partner concentration 90 nM)
# Outline: as §1
# [13] = test system: PPARg DBDmut:RXRa IVT, anti-PPARg (DBD mutation: PPARg1 K132A/R137A, NR concentration 270 nM, RXRa partner concentration 90 nM)
# Outline: as §1
# [14] = test system: PPARg DBDmut IVT, anti-PPARg (DBD mutation: PPARg1 K132A/R137A, NR concentration 270 nM)
# Outline: as §1
# [15] = test system: PPARg homodimer (NR concentration 180 nM)
# Outline: as §1
# [16] = test system: PXR:RXRa (NR concentration 270 nM, RXRa partner concentration 90 nM)
# Outline: as §1
# [17] = test system: PXR homodimer (NR concentration 270 nM)
# Outline: as §1
# [18] = test system: RARa:RXR (NR concentration 270 nM, RXRa partner concentration 90 nM)
# Outline: as §1
# [19] = test system: RARa homodimer (NR concentration 270 nM)
# Outline: as §1
# [20] = test system: RARb:RXRa (NR concentration 270 nM, RXRa partner concentration 90 nM)
# Outline: as §1
Sequence,PBM binding z-score [1],PBM binding z-score [2],PBM binding z-score [3],PBM binding z-score [4],PBM binding z-score [5],PBM binding z-score [6],PBM binding z-score [7],PBM binding z-score [8],PBM binding z-score [9],PBM binding z-score [10],PBM binding z-score [11],PBM binding z-score [12],PBM binding z-score [13],PBM binding z-score [14],PBM binding z-score [15],PBM binding z-score [16],PBM binding z-score [17],PBM binding z-score [18],PBM binding z-score [19],PBM binding z-score [20]
TCTATTAGTCGAAGGGCAACCGACGAGTCCGTTT,0.678,0.643,0.0615,0.638,0.475,0.751,0.274,2.2,3.57,2.77,2.28,0.642,0.468,0.866,0.702,0.597,0.535,0.379,0.63,1.36
CCCGAAAGGTCGGTTGAGGTGAGTATACGGATAA,3.38,2.22,0.406,1.69,0.134,2.76,0.61,1.12,0.00163,0.671,0.203,0.845,-0.316,-0.0998,1.28,3.49,0.481,2.51,0.922,3.33
ATTGAAAGGTCGACGAGGTGAGTATACACCGTTT,4.73,3.32,0.465,2.94,0.545,4.55,3.33,3.53,1.38,2.5,0.761,2.3,1.58,1.35,1.78,3.19,0.959,3.86,0.685,4.05
CGAACGAGGGCATGGGTTGATAGCAAATGCCGAT,0.548,0.397,-0.228,0.329,-0.69,2.01,3.1,3.6,1.43,3.25,2.5,2.69,-0.338,0.301,0.704,0.517,0.232,0.938,-0.224,2.05
CGAACTAGGTCAGAACAGGACAGAGAAGGATGAT,1.6,0.878,0.159,0.278,-0.292,2.94,5.04,4.26,1.71,3.03,7.13,7.18,1.45,0.658,0.782,0.74,0.047,0.515,0.919,2.88
GCTGCTAGGTCTGGTTGGTCAGCTAACGGGTACG,-0.623,-0.65,-0.365,-0.912,-0.475,-0.774,-0.79,-0.447,-1.15,-0.815,-0.0168,-0.444,-1.29,-0.941,-0.461,-0.762,-0.661,-0.909,-0.893,0.00464
CGAACGAGGGCATGAGCTGATAGCAAATGCCGAT,0.486,0.253,-0.266,0.0131,-0.954,1.39,1.02,0.67,-0.212,0.364,2.42,1.97,0.174,-0.689,-0.392,0.327,-0.221,0.529,-0.331,1.87
CCTACTGGGCCAAGGCCATTGATCAGTCAAAGCA,-0.412,-0.51,-0.664,-0.606,-0.891,-0.0978,0.449,0.724,-0.7,-0.174,2.95,2.89,-0.753,-1.61,0.0949,-0.456,-0.233,-0.557,-0.85,0.554
CCTACCAGGCCAGGGTCACTCAAGCATTTCGCTT,2.09,1.56,-0.206,2.18,-0.678,2.88,0.899,1.61,-0.554,0.539,-0.315,1.13,-1.07,-1.26,1.75,2.39,0.0777,2.79,0.657,2.65
GCTAGTTGATCAGTAAAAGGTCACACACCGGTCG,3.16,4.73,4.21,3.98,0.478,4.53,2.11,4.16,1.58,3.46,0.158,1.96,0.246,0.272,2.88,4.83,0.914,5.64,2.24,3.89
CCTACTGGGCCAAAGGTCATTCATTCCAATGCTC,4.99,5.4,5.18,5.18,1.33,6.7,12.2,10.6,10.6,11.8,5.26,6.63,2.52,-0.185,4.56,5.58,2.49,6.3,1.85,4.46
CCAGACAGGTGACAGGTAACTCAGTCTGGTACGC,-0.312,-0.0899,-0.169,-0.0936,-0.582,0.79,1.37,1.4,0.0561,0.74,1.77,1.46,-0.216,-0.746,0.536,-0.209,0.203,0.0624,0.656,0.724
CAAATTAGGTCAAGGTCAAAGTCGGTTTGTGCCA,6.89,5.96,4.73,4.86,2.29,6.17,9.22,8.16,6.73,8.31,8.62,8.52,4.74,1.94,5.8,5.5,3.06,5.77,4.26,5.2
ACTATTAGTTGACTTAGGGCAAGCGATACGACGC,0.286,0.302,0.111,0.0469,0.509,0.124,0.824,0.206,0.267,0.144,0.209,0.768,0.636,1.04,0.596,0.255,0.294,0.775,0.794,0.892
TAGCCTAGGTCAGATCGGGCCAGAATACGCTATA,1.65,1.06,-0.312,0.942,-0.714,1.79,0.869,0.835,-0.187,0.398,0.095,1.57,-0.542,-0.739,0.124,0.946,-0.549,1.87,-0.627,2.93
TGAATGAGGTTAAAAATCAGGGAACGTGGCGTCG,1.83,1.78,-0.491,1.1,0.545,2.87,1.72,2.33,1.16,1.77,1.43,1.8,0.361,0.195,-0.0328,0.848,-0.0817,1.45,-0.472,1.32
ACTCAAAGTTCAGGACGAGGTAACGTAAAGCACG,4.15,4.07,1.77,2.18,0.639,3.27,1.61,1.86,0.747,1.23,0.133,0.996,0.541,0.409,2.29,3.09,1.46,2.81,0.77,4.52
